Data reported in PubChem BioAssay AID1159580 (chemical genetic matrix, 2015).
In all, about 5,500 compounds went through this assay and about 2,000 (36%) were called active. Another 18% or so got no clear call; they are omitted. No stated cut-off is given here; in the data, active means normalized growth mostly below about 0.91 (no sharp cut-off); inconclusive means no clear call, values can overlap the other calls; inactive means mostly above about 0.92. The list shows a part of the results.

Experiment: chemical genetic growth profiling, strain panel (AID 1159580);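 further: tested at 20 µM; growth read once vehicle control cultures reached saturation at 30 °C; 1 = growth at the plate median or of vehicle wells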
Details: growth OD

Measured: normalized growth

COc1ccc(NS(=O)(=O)c2ccc(N)cc2)nn1
inactive: S. cerevisiae deletion strains, locus YKL009W, strain mrt4, stronger effect = lower value 1 | S. cerevisiae deletion strains, locus YKL068W, stronger effect = lower value 0.997 | S. cerevisiae deletion strains, locus YKL085W, strain MDH1 (second series), stronger effect = lower value 0.999 | S. cerevisiae deletion strains, locus YKL085W, strain MDH1, stronger effect = lower value 0.999 | S. cerevisiae deletion strains, locus YKL160W, strain elf1, stronger effect = lower value 0.984 | S. cerevisiae deletion strains, locus YKL190W, strain CNB1, stronger effect = lower value 1.02 | S. cerevisiae deletion strains, locus YKR001C, strain vps1, stronger effect = lower value 0.985 | S. cerevisiae deletion strains, locus YKR026C, strain gcn3, stronger effect = lower value 1.01 | S. cerevisiae deletion strains, locus YKR091W, strain srl3, stronger effect = lower value 0.993 | S. cerevisiae deletion strains, locus YLL001W, strain dnm1, stronger effect = lower value 0.967 | S. cerevisiae deletion strains, locus YLL026W, stronger effect = lower value 0.997 | S. cerevisiae deletion strains, locus YLL041C, strain sdh2, stronger effect = lower value 0.993 | S. cerevisiae deletion strains, locus YLR027C, strain aat2, stronger effect = lower value 1 | S. cerevisiae deletion strains, locus YLR039C, strain RIC1, stronger effect = lower value 1.01 | S. cerevisiae deletion strains, locus YLR058C, strain SHM2, stronger effect = lower value 1.03 | S. cerevisiae deletion strains, locus YLR102C, strain apc9, stronger effect = lower value 0.986 | S. cerevisiae deletion strains, locus YLR113W, strain HOG1, stronger effect = lower value 1.01 | S. cerevisiae deletion strains, locus YLR221C, strain rsa3, stronger effect = lower value 0.989 | S. cerevisiae deletion strains, locus YLR258W, strain gsy2, stronger effect = lower value 0.971 | S. cerevisiae deletion strains, locus YLR262C, strain YPT6 (second series), stronger effect = lower value 1.02 | S. cerevisiae deletion strains, locus YLR262C, strain YPT6, stronger effect = lower value 1.06 | S. cerevisiae deletion strains, locus YLR268W, strain sec22, stronger effect = lower value 0.99 | S. cerevisiae deletion strains, locus YLR320W, strain mms22, stronger effect = lower value 0.961 | S. cerevisiae deletion strains, locus YLR330W, strain CHS5, stronger effect = lower value 1.01 | S. cerevisiae deletion strains, locus YLR342W, strain FKS1 (second series), stronger effect = lower value 1.01 | S. cerevisiae deletion strains, locus YLR342W, strain FKS1, stronger effect = lower value 0.963 | S. cerevisiae deletion strains, locus YLR357W, strain rsc2, stronger effect = lower value 0.945 | S. cerevisiae deletion strains, locus YLR370C, strain arc18, stronger effect = lower value 0.999 | S. cerevisiae deletion strains, locus YLR371W, strain rom2, stronger effect = lower value 0.983 | S. cerevisiae deletion strains, locus YLR384C, strain iki3, stronger effect = lower value 1.02 | S. cerevisiae deletion strains, locus YLR418C, strain cdc73, stronger effect = lower value 1 | S. cerevisiae deletion strains, locus YML016C, strain PPZ1, stronger effect = lower value 1.02 | S. cerevisiae deletion strains, locus YML032C, strain rad52, stronger effect = lower value 0.994 | S. cerevisiae deletion strains, locus YML120C, strain ndi1, stronger effect = lower value 1 | S. cerevisiae deletion strains, locus YML124C, strain tub3, stronger effect = lower value 0.994 | S. cerevisiae deletion strains, locus YMR058W, strain fet3, stronger effect = lower value 1.01 | S. cerevisiae deletion strains, locus YMR078C, strain ctf18, stronger effect = lower value 0.997 | S. cerevisiae deletion strains, locus YMR125W, strain sto1, stronger effect = lower value 1.01 | S. cerevisiae deletion strains, locus YMR129W, stronger effect = lower value 0.989 | S. cerevisiae deletion strains, locus YMR205C, strain PFK2, stronger effect = lower value 0.986 | S. cerevisiae deletion strains, locus YMR223W, strain ubp8, stronger effect = lower value 0.99 | S. cerevisiae deletion strains, locus YMR231W, strain pep5, stronger effect = lower value 0.994 | S. cerevisiae deletion strains, locus YMR307W, strain GAS1, stronger effect = lower value 1.01 | S. cerevisiae deletion strains, locus YNL067W, strain RPL9B, stronger effect = lower value 1.03 | S. cerevisiae deletion strains, locus YNL071W, strain lat1, stronger effect = lower value 1 | S. cerevisiae deletion strains, locus YNL128W, strain TEP1, stronger effect = lower value 1.02 | S. cerevisiae deletion strains, locus YNL153C, strain GIM3, stronger effect = lower value 1.04 | S. cerevisiae deletion strains, locus YNL183C, strain NPR1, stronger effect = lower value 0.935 | S. cerevisiae deletion strains, locus YNL209W, strain ssb2, stronger effect = lower value 1.01 | S. cerevisiae deletion strains, locus YNL233W, strain BNI4, stronger effect = lower value 1.03 | S. cerevisiae deletion strains, locus YNL248C, strain rpa49, stronger effect = lower value 0.994 | S. cerevisiae deletion strains, locus YNL250W, strain rad50, stronger effect = lower value 0.984 | S. cerevisiae deletion strains, locus YNL271C, strain bni1, stronger effect = lower value 0.983 | S. cerevisiae deletion strains, locus YNL298W, strain CLA4, stronger effect = lower value 0.981 | S. cerevisiae deletion strains, locus YNL307C, strain MCK1, stronger effect = lower value 0.993 | S. cerevisiae deletion strains, locus YNL322C, strain KRE1 (second series), stronger effect = lower value 0.974 | S. cerevisiae deletion strains, locus YNR049C, strain mso1, stronger effect = lower value 0.999 | S. cerevisiae deletion strains, locus YNR052C, strain pop2, stronger effect = lower value 0.987 | S. cerevisiae deletion strains, locus YOL006C, strain TOP1, stronger effect = lower value 1.09 | S. cerevisiae deletion strains, locus YOL012C, strain htz1 1.23 | S. cerevisiae deletion strains, locus YOL147C, strain pex11, stronger effect = lower value 0.99 | S. cerevisiae deletion strains, locus YOR001W, strain rrp6, stronger effect = lower value 1 | S. cerevisiae deletion strains, locus YOR061W, strain CKA2, stronger effect = lower value 1.02 | S. cerevisiae deletion strains, locus YOR069W, strain VPS5, stronger effect = lower value 1.01 | S. cerevisiae deletion strains, locus YOR070C, strain gyp1, stronger effect = lower value 1 | S. cerevisiae deletion strains, locus YOR080W, strain dia2, stronger effect = lower value 1 | S. cerevisiae deletion strains, locus YOR083W, strain WHI5, stronger effect = lower value 0.947 | S. cerevisiae deletion strains, locus YOR106W, strain vam3, stronger effect = lower value 1 | S. cerevisiae deletion strains, locus YOR136W, strain idh2, stronger effect = lower value 0.996 | S. cerevisiae deletion strains, locus YOR144C, strain elg1, stronger effect = lower value 0.992 | S. cerevisiae deletion strains, locus YOR184W, strain ser1, stronger effect = lower value 0.996 | S. cerevisiae deletion strains, locus YOR231W, strain MKK1, stronger effect = lower value 0.998 | S. cerevisiae deletion strains, locus YOR265W, strain rbl2, stronger effect = lower value 1 | S. cerevisiae deletion strains, locus YOR270C, strain vph1, stronger effect = lower value 1.05 | S. cerevisiae deletion strains, locus YOR290C, strain snf2, stronger effect = lower value 0.991 | S. cerevisiae deletion strains, locus YOR316C, strain cot1, stronger effect = lower value 0.985 | S. cerevisiae deletion strains, locus YPL051W, strain arl3, stronger effect = lower value 0.976 | S. cerevisiae deletion strains, locus YPL055C, strain LGE1, stronger effect = lower value 1.07 | S. cerevisiae deletion strains, locus YPL078C, strain atp4, stronger effect = lower value 0.994 | S. cerevisiae deletion strains, locus YPL106C, strain sse1, stronger effect = lower value 0.96 | S. cerevisiae deletion strains, locus YPL240C, strain hsp82, stronger effect = lower value 1 | S. cerevisiae deletion strains, locus YPL241C, strain CIN2, stronger effect = lower value 1.01 | S. cerevisiae deletion strains, locus YPL256C, strain CLN2, stronger effect = lower value 0.985 | S. cerevisiae deletion strains, locus YPR119W, strain clb2, stronger effect = lower value 0.997 | S. cerevisiae deletion strains, locus YPR141C, strain kar3, stronger effect = lower value 0.988 | S. cerevisiae deletion strains, locus YPR163C, strain tif3, stronger effect = lower value 0.99 | S. cerevisiae deletion strains, locus YPR167C, strain met16, stronger effect = lower value 0.992 | S. cerevisiae deletion strains, strain wtn01, stronger effect = lower value 0.986 | S. cerevisiae strains, strain wild type, stronger effect = lower value 1.01
